Results published in PubChem BioAssay (NCATS).
Records with an inconclusive call do not appear. Active and inactive are the calls of the source. Unless noted, calls follow the shape of the full dose curve.

System: not listed separately
Test: qHTS for Inhibitors of the Functional Ribonucleoprotein Complex (vRNP) of Lassa (LASV) Arenavirus: Viability assay - alamar blue signal for LASV Primary Screen (AID 1347083; calls by dose curve; tested in HEK293 reporter line; also: nearly all actives have a fitted effect of over 80% in size)
Conditions: cell viability, alamar blue fluorescence (LASV minigenome counter-screen); series mostly up to 57.5 µM; activity change, negative = reduced viability: at the top concentration
% is scaled to controls: 0 for no effect and ±100 for the full control effect; potency is read from the fitted curve at half-maximal effect.

Structure (SMILES)	activity change, negative = reduced viability	Potency
COc1cc(C)nc(-n2nc(C)cc2OC)n1	-0.393% (inactive)	–
CCCCCCNC(=O)n1cc(F)c(=O)[nH]c1=O	–	43.2 µM (active)
CCCCCCCCCC(=O)O[C@H]1CC[C@H]2[C@@H]3CCC4=CC(=O)CC[C@@H]4[C@H]3CC[C@]12C	13.8% (inactive)	–
N#C[C@H]1C[C@H]2C[C@@H]2N1C(=O)[C@@H](N)C12CC3CC(CC(O)(C3)C1)C2	-1.35% (inactive)	–

System: not listed separately
Test: qHTS for Inhibitors of the Functional Ribonucleoprotein Complex (vRNP) of Lymphocytic Choriomeningitis Arenaviruses (LCMV): Viability assay - alamar blue signal for LCMV Primary Screen (AID 1347085; calls by dose curve; tested in HEK293 reporter line; also: nearly all actives have a fitted effect of over 80% in size)
Conditions: alamar blue viability counter-screen, LCMV vRNP screen cells; series mostly up to 57.5 µM; activity change, negative = lower viability: at the top concentration

Structure (SMILES)	activity change, negative = lower viability	Potency
CCN(CC)C(=O)[C@@H]1C=C2c3cccc4[nH]cc(c34)C[C@H]2N(C)C1	-36.6% [at 222 µM] (inactive)	–
CN(C)c1ccc2nc3ccc(=[N+](C)C)cc-3sc2c1	–	24.3 µM (active)
O=C1c2ccccc2C(=O)C1C(=O)C(c1ccccc1)c1ccccc1	16.8% (inactive)	–
C[C@]12Cc3cn[nH]c3C[C@@H]1CC[C@@H]1[C@@H]2CC[C@@]2(C)[C@H]1CC[C@]2(C)O	0.0443% (inactive)	–
CC(=O)OC[C@H]1O[C@@H](n2ncc(=O)[nH]c2=O)[C@H](OC(C)=O)[C@@H]1OC(C)=O	-101% (inactive)	–
CCCc1ccc(OCC(=O)N2CCN(C(=O)COc3ccc(CCC)cc3OC)CC2)c(OC)c1	3.48% (inactive)	–
COc1cc2nc(Cl)nc(N)c2cc1OC	-0.946% (inactive)	–
CCCCOC(=O)c1ccc(N)cc1	-1.75% (inactive)	–
CNC(=O)c1ccccc1Sc1ccc2c(/C=C/c3ccccn3)n[nH]c2c1	-19.7% (inactive)	–
O=C(N/N=C/c1ccc([N+](=O)[O-])o1)c1ccc(O)cc1	–	25.1 µM (active)
CC(C=CC1=C(C)CCCC1(C)C)=CC=CC(C)=CC(=O)O	–	0.544 µM (active)
Cc1cc(O)c2ccccc2c1O	-7.38% (inactive)	–
Nc1nc(Cl)nc2c1ncn2[C@H]1C[C@H](O)[C@@H](CO)O1	–	8.63 µM (active)
COCC(=O)Nc1c(I)c(C(=O)NCC(O)CO)c(I)c(C(=O)N(C)CC(O)CO)c1I (stereo not drawn)	0.383% (inactive)	–
CCCCCCCCCC(=O)O[C@H]1CC[C@H]2[C@@H]3CCC4=CC(=O)CC[C@@H]4[C@H]3CC[C@]12C	15.6% (inactive)	–
C[C@](O)(CS(=O)(=O)c1ccc(F)cc1)C(=O)Nc1ccc(C#N)c(C(F)(F)F)c1	-2.19% (inactive)	–
CNCCCCOc1ccccc1Cc1ccccc1	-12.3% (inactive)	–

Target: Nucleoprotein (Lymphocytic choriomeningitis virus (strain Armstrong)) (UniProt P09992)
Test: qHTS for Inhibitors of the Functional Ribonucleoprotein Complex (vRNP) of Lymphocytic Choriomeningitis Arenaviruses (LCMV): LCMV Primary Screen - GLuc reporter signal (AID 1347086); also: nearly all actives have a fitted effect of over 70% in size
Conditions: LCMV minigenome vRNP cell assay, Gaussia luciferase reporter; series mostly up to 57.5 µM; activity change, negative = inhibition: at the top concentration

Chain of Nucleoprotein (Lymphocytic choriomeningitis virus (strain Armstrong)) (P09992 whole entry, looked up): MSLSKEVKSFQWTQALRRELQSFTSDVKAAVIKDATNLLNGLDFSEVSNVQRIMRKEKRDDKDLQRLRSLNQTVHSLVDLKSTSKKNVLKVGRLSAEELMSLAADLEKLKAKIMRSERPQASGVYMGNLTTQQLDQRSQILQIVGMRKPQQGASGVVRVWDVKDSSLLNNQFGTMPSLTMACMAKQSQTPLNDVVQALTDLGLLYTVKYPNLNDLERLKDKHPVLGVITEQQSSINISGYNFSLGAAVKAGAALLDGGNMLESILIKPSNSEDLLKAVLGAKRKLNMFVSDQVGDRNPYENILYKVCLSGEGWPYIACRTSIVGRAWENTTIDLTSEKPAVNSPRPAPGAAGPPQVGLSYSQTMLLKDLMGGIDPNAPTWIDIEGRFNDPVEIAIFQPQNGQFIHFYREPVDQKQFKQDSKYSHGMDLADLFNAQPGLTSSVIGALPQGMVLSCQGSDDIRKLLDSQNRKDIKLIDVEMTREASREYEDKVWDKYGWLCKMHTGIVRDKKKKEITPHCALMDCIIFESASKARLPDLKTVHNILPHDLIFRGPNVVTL

Structure (SMILES)	activity change, negative = inhibition	Potency
CCN(CC)C(=O)[C@@H]1C=C2c3cccc4[nH]cc(c34)C[C@H]2N(C)C1	9.54% [at 222 µM] (inactive)	–
Cc1c(N)nc([C@H](CC(N)=O)NC[C@H](N)C(N)=O)nc1C(=O)N[C@H](C(=O)N[C@H](C)[C@@H](O)[C@H](C)C(=O)N[C@H](C(=O)NCCc1nc(-c2nc(C(=O)NCCCCN=C(N)N)cs2)cs1)[C@@H](C)O)[C@@H](O[C@@H]1O[C@@H](CO)[C@@H](O)[C@H](O)[C@@H]1O[C@H]1O[C@H](CO)[C@@H](O)[C@H](OC(N)=O)[C@@H]1O)c1cnc[nH]1	28% (inactive)	–
CN(C)c1ccc2nc3ccc(=[N+](C)C)cc-3sc2c1	–	6.85 µM (active)
O=C1c2ccccc2C(=O)C1C(=O)C(c1ccccc1)c1ccccc1	12.2% (inactive)	–
CCOC(=O)c1ccc(N)cc1	-24% (inactive)	–
C[C@]12Cc3cn[nH]c3C[C@@H]1CC[C@@H]1[C@@H]2CC[C@@]2(C)[C@H]1CC[C@]2(C)O	6.14% (inactive)	–
Cc1cccc(C)c1OCC(=O)N[C@@H](Cc1ccccc1)[C@@H](O)C[C@H](Cc1ccccc1)NC(=O)[C@H](C(C)C)N1CCCNC1=O	–	38.5 µM (active)
O=C1CN(/N=C/c2ccc([N+](=O)[O-])o2)C(=O)N1	-38.8% (inactive)	–
O=C(O)Cc1ccc(-c2ccccc2)cc1	-23.8% (inactive)	–
CC(=O)OC[C@H]1O[C@@H](n2ncc(=O)[nH]c2=O)[C@H](OC(C)=O)[C@@H]1OC(C)=O	-70% (inactive)	–
C[C@]12CCC(=O)C=C1CC[C@@H]1[C@H]3CC[C@](C)(O)[C@@]3(C)CC[C@@H]12	-8.98% [at 115 µM] (inactive)	–
COc1cc(C(=O)NS(=O)(=O)c2ccccc2C)ccc1Cc1cn(C)c2ccc(NC(=O)OC3CCCC3)cc12	7.81% (inactive)	–
CCCc1ccc(OCC(=O)N2CCN(C(=O)COc3ccc(CCC)cc3OC)CC2)c(OC)c1	-3.84% (inactive)	–
C=CC[C@@H]1C=C(C)C[C@H](C)C[C@H](OC)[C@H]2O[C@@](O)(C(=O)C(=O)N3CCCC[C@H]3C(=O)O[C@H](C(C)=C[C@@H]3CC[C@H](O)[C@H](OC)C3)[C@@H](C)[C@@H](O)CC1=O)[C@@H](C)C[C@@H]2OC	–	30.6 µM (active)
CN(C)C(=O)COC(=O)Cc1ccc(OC(=O)c2ccc(N=C(N)N)cc2)cc1	22.4% (inactive)	–
CC(C)Cc1ccc(C(C)C(=O)O)cc1 (stereo not drawn)	–	inactive
Nc1ncn([C@H]2C[C@H](O)[C@@H](CO)O2)c(=O)n1	6.65% (inactive)	–
